The supplement of paper PMC7595190

How the values were obtained:
CMK = assay: CellTox Green cytotoxicity fluorescence relative to DMSO vehicle (fold of vehicle RFU); higher = more cell death (loss of membrane integrity), active = 2 or more
Procedure, shortened: (§1)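 MV4-11, CMK and Kasumi-1 cells were plated in 96-well black optical-bottom plates at 4.0 × 10^4 cells per well, and CellTox Green reagent was added at the time of seeding. Single compounds from the Selleckchem apoptosis library were diluted in DMSO and added at final concentrations of 0.01, 0.1 and 1 µM, with 0.1% DMSO as vehicle. Plates were kept at 37 °C and 5% CO2 and read at 24, 48 and 72 h (Ex 485 nm, Em 520 nm). Cytotoxicity reflects loss of membrane integrity and is given as fluorescence relative to the DMSO vehicle, expressed as fold.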

Kasumi-1 = assay: as above
Procedure, shortened: as §1

Measured: CellTox Green cytotoxicity fluorescence

CC1=C(O)C(=O)C=C2C1=CC=C1[C@@]2(C)CC[C@@]2(C)[C@@H]3C[C@](C)(C(=O)O)CC[C@]3(C)CC[C@]12C [Celastrol]
active: CMK; 1 µM, 24 h 2.38 | CMK; 1 µM, 48 h 3.09 | CMK; 1 µM, 72 h 2.25
inactive: CMK; 0.01 µM, 24 h 0.959 | CMK; 0.01 µM, 48 h 0.961 | CMK; 0.01 µM, 72 h 0.98 | CMK; 0.1 µM, 24 h 0.946 | CMK; 0.1 µM, 48 h 0.94 | CMK; 0.1 µM, 72 h 0.932 | Kasumi-1; 0.01 µM, 24 h 0.916 | Kasumi-1; 0.01 µM, 48 h 0.923 | Kasumi-1; 0.01 µM, 72 h 0.903 | Kasumi-1; 0.1 µM, 24 h 0.954 | Kasumi-1; 0.1 µM, 48 h 0.962 | Kasumi-1; 0.1 µM, 72 h 0.952 | Kasumi-1; 1 µM, 24 h 1.23 | Kasumi-1; 1 µM, 48 h 1.43 | Kasumi-1; 1 µM, 72 h 1.47

COc1ccc2c(c1)/C(=C/c1cnc[nH]1)C(=O)N2
inactive: CMK; 0.01 µM, 24 h 0.911 | CMK; 0.01 µM, 48 h 0.923 | CMK; 0.01 µM, 72 h 1.04 | CMK; 0.1 µM, 24 h 0.922 | CMK; 0.1 µM, 48 h 0.924 | CMK; 0.1 µM, 72 h 1.05 | CMK; 1 µM, 24 h 0.934 | CMK; 1 µM, 48 h 0.914 | CMK; 1 µM, 72 h 0.881 | Kasumi-1; 0.01 µM, 24 h 0.934 | Kasumi-1; 0.01 µM, 48 h 0.941 | Kasumi-1; 0.01 µM, 72 h 0.971 | Kasumi-1; 0.1 µM, 24 h 0.976 | Kasumi-1; 0.1 µM, 48 h 0.981 | Kasumi-1; 0.1 µM, 72 h 0.966 | Kasumi-1; 1 µM, 24 h 0.881 | Kasumi-1; 1 µM, 48 h 0.948 | Kasumi-1; 1 µM, 72 h 0.963

COc1cc(C)[nH]c(=O)c1CNC(=O)c1c(C)n([C@H](C)C2CCOCC2)c2ccccc12
inactive: CMK; 0.01 µM, 24 h 0.942 | CMK; 0.01 µM, 48 h 0.948 | CMK; 0.01 µM, 72 h 0.965 | CMK; 0.1 µM, 24 h 0.936 | CMK; 0.1 µM, 48 h 0.944 | CMK; 0.1 µM, 72 h 0.919 | CMK; 1 µM, 24 h 0.949 | CMK; 1 µM, 48 h 0.973 | CMK; 1 µM, 72 h 0.965 | Kasumi-1; 0.01 µM, 24 h 0.935 | Kasumi-1; 0.01 µM, 48 h 0.952 | Kasumi-1; 0.01 µM, 72 h 0.966 | Kasumi-1; 0.1 µM, 24 h 0.97 | Kasumi-1; 0.1 µM, 48 h 0.948 | Kasumi-1; 0.1 µM, 72 h 0.954 | Kasumi-1; 1 µM, 24 h 1.03 | Kasumi-1; 1 µM, 48 h 0.982 | Kasumi-1; 1 µM, 72 h 0.976

O=c1[nH]c2ccccc2n1C1CCN(Cc2ccc(-c3[nH]c4cc5ncnc5cc4nc3-c3ccccc3)cc2)CC1
inactive: CMK; 0.01 µM, 24 h 1.02 | CMK; 0.01 µM, 48 h 0.991 | CMK; 0.01 µM, 72 h 0.913 | CMK; 0.1 µM, 24 h 0.983 | CMK; 0.1 µM, 48 h 0.97 | CMK; 0.1 µM, 72 h 0.906 | CMK; 1 µM, 24 h 0.966 | CMK; 1 µM, 48 h 0.967 | CMK; 1 µM, 72 h 0.949 | Kasumi-1; 0.01 µM, 24 h 0.972 | Kasumi-1; 0.01 µM, 48 h 0.961 | Kasumi-1; 0.01 µM, 72 h 0.96 | Kasumi-1; 0.1 µM, 24 h 0.969 | Kasumi-1; 0.1 µM, 48 h 0.99 | Kasumi-1; 0.1 µM, 72 h 0.958 | Kasumi-1; 1 µM, 24 h 1.08 | Kasumi-1; 1 µM, 48 h 1.29 | Kasumi-1; 1 µM, 72 h 1.35

CN[C@@H]1C[C@H]2O[C@@](C)([C@@H]1OC)n1c3ccccc3c3c4c(c5c6ccccc6n2c5c31)C(=O)NC4 [Staurosporine]
inactive: CMK; 0.01 µM, 24 h 0.96 | CMK; 0.01 µM, 48 h 0.998 | CMK; 0.01 µM, 72 h 1.07 | CMK; 0.1 µM, 24 h 1.01 | CMK; 0.1 µM, 48 h 1.29 | CMK; 0.1 µM, 72 h 1.4 | CMK; 1 µM, 24 h 1.1 | CMK; 1 µM, 48 h 1.45 | CMK; 1 µM, 72 h 1.29 | Kasumi-1; 0.01 µM, 24 h 0.984 | Kasumi-1; 0.01 µM, 48 h 1.18 | Kasumi-1; 0.01 µM, 72 h 1.24 | Kasumi-1; 0.1 µM, 24 h 1.08 | Kasumi-1; 0.1 µM, 48 h 1.54 | Kasumi-1; 0.1 µM, 72 h 1.74 | Kasumi-1; 1 µM, 24 h 1.67
active: Kasumi-1; 1 µM, 48 h 2.08 | Kasumi-1; 1 µM, 72 h 2.12

CC[C@H](C)[C@@H]([C@@H](CC(=O)N1CCC[C@H]1[C@H](OC)[C@@H](C)C(=O)N[C@H](C)[C@@H](O)c1ccccc1)OC)N(C)C(=O)[C@@H](NC(=O)[C@@H](NC)C(C)C)C(C)C [Monomethyl auristatin E]
active: CMK; 0.1 µM, 48 h 2.24 | CMK; 1 µM, 48 h 2.64
inactive: CMK; 0.01 µM, 24 h 1.24 | CMK; 0.01 µM, 48 h 1.82 | CMK; 0.01 µM, 72 h 1.43 | CMK; 0.1 µM, 24 h 1.52 | CMK; 0.1 µM, 72 h 1.56 | CMK; 1 µM, 24 h 1.97 | CMK; 1 µM, 72 h 1.78 | Kasumi-1; 0.01 µM, 24 h 1.06 | Kasumi-1; 0.01 µM, 48 h 1.27 | Kasumi-1; 0.01 µM, 72 h 1.44 | Kasumi-1; 0.1 µM, 24 h 1.17 | Kasumi-1; 0.1 µM, 48 h 1.42 | Kasumi-1; 0.1 µM, 72 h 1.53 | Kasumi-1; 1 µM, 24 h 1.31 | Kasumi-1; 1 µM, 48 h 1.56 | Kasumi-1; 1 µM, 72 h 1.62

Cn1c(COP(=O)(NCCBr)NCCBr)cnc1[N+](=O)[O-]
inactive: CMK; 0.01 µM, 24 h 0.974 | CMK; 0.01 µM, 48 h 0.98 | CMK; 0.01 µM, 72 h 0.991 | CMK; 0.1 µM, 24 h 0.972 | CMK; 0.1 µM, 48 h 0.996 | CMK; 0.1 µM, 72 h 1.07 | CMK; 1 µM, 24 h 0.975 | CMK; 1 µM, 48 h 1.24 | CMK; 1 µM, 72 h 1.89 | Kasumi-1; 0.01 µM, 24 h 1.03 | Kasumi-1; 0.01 µM, 48 h 0.968 | Kasumi-1; 0.01 µM, 72 h 0.958 | Kasumi-1; 0.1 µM, 24 h 0.962 | Kasumi-1; 0.1 µM, 48 h 0.956 | Kasumi-1; 0.1 µM, 72 h 0.952 | Kasumi-1; 1 µM, 24 h 0.977 | Kasumi-1; 1 µM, 48 h 0.974 | Kasumi-1; 1 µM, 72 h 0.977

Cc1cc2c(C(C)C)c(O)c(O)c(C=O)c2c(O)c1-c1c(C)cc2c(C(C)C)c(O)c(O)c(C=O)c2c1O
inactive: CMK; 0.01 µM, 24 h 0.986 | CMK; 0.01 µM, 48 h 0.967 | CMK; 0.01 µM, 72 h 0.952 | CMK; 0.1 µM, 24 h 0.998 | CMK; 0.1 µM, 48 h 0.982 | CMK; 0.1 µM, 72 h 0.961 | CMK; 1 µM, 24 h 0.986 | CMK; 1 µM, 48 h 0.979 | CMK; 1 µM, 72 h 0.85 | Kasumi-1; 0.01 µM, 24 h 0.96 | Kasumi-1; 0.01 µM, 48 h 0.957 | Kasumi-1; 0.01 µM, 72 h 0.955 | Kasumi-1; 0.1 µM, 24 h 0.99 | Kasumi-1; 0.1 µM, 48 h 0.973 | Kasumi-1; 0.1 µM, 72 h 0.975 | Kasumi-1; 1 µM, 24 h 0.98 | Kasumi-1; 1 µM, 48 h 0.966 | Kasumi-1; 1 µM, 72 h 0.978

COc1cc([C@@H]2c3cc4c(cc3[C@H](O)[C@H]3COC(=O)[C@@H]23)OCO4)cc(OC)c1OC [Picropodophyllin]
inactive: CMK; 0.01 µM, 24 h 0.955 | CMK; 0.01 µM, 48 h 0.958 | CMK; 0.01 µM, 72 h 0.973 | CMK; 0.1 µM, 24 h 1.06 | CMK; 0.1 µM, 48 h 1.23 | CMK; 0.1 µM, 72 h 1.08 | CMK; 1 µM, 24 h 1.34 | CMK; 1 µM, 72 h 1.58 | Kasumi-1; 0.01 µM, 24 h 0.945 | Kasumi-1; 0.01 µM, 48 h 0.978 | Kasumi-1; 0.01 µM, 72 h 0.997 | Kasumi-1; 0.1 µM, 24 h 0.993 | Kasumi-1; 0.1 µM, 48 h 0.999 | Kasumi-1; 0.1 µM, 72 h 1.06 | Kasumi-1; 1 µM, 24 h 1.16 | Kasumi-1; 1 µM, 48 h 1.35 | Kasumi-1; 1 µM, 72 h 1.48
active: CMK; 1 µM, 48 h 2.12

O=C(O)C(=O)c1cn(Cc2ccccc2)c2ccc(-c3ccc(OC(F)(F)F)cc3)cc12 [Tiplaxtinin]
inactive: CMK; 0.01 µM, 24 h 1.02 | CMK; 0.01 µM, 48 h 1.01 | CMK; 0.01 µM, 72 h 1 | CMK; 0.1 µM, 24 h 1.01 | CMK; 0.1 µM, 48 h 1.02 | CMK; 0.1 µM, 72 h 0.987 | CMK; 1 µM, 24 h 0.968 | CMK; 1 µM, 48 h 0.972 | CMK; 1 µM, 72 h 0.943 | Kasumi-1; 0.01 µM, 24 h 1.02 | Kasumi-1; 0.01 µM, 48 h 1.01 | Kasumi-1; 0.01 µM, 72 h 1.03 | Kasumi-1; 0.1 µM, 24 h 1.02 | Kasumi-1; 0.1 µM, 48 h 1.02 | Kasumi-1; 0.1 µM, 72 h 1.03 | Kasumi-1; 1 µM, 24 h 0.968 | Kasumi-1; 1 µM, 48 h 0.983 | Kasumi-1; 1 µM, 72 h 0.973
